PubChem BioAssay

Key:
[1] = test system: Botulinum neurotoxin type F light chain protease (Clostridium botulinum); test: Clostridium botulinum type F light chain protease inhibitors, microsphere substrate cleavage, validation (AID 588459); settings: multiplex microsphere protease substrate cleavage assay, flow cytometry; at 10 µM; hits give high values
[2] = target: Botulinum neurotoxin type A (Clostridium botulinum) (UniProt P0DPI0); test: BoNT/A light chain protease inhibitors, biochemical, multiplex microsphere flow cytometry, validation set (AID 588460); settings: at 10 µM, hits give high values
Botulinum neurotoxin type A (Clostridium botulinum), sequence (P0DPI0 whole entry, looked up): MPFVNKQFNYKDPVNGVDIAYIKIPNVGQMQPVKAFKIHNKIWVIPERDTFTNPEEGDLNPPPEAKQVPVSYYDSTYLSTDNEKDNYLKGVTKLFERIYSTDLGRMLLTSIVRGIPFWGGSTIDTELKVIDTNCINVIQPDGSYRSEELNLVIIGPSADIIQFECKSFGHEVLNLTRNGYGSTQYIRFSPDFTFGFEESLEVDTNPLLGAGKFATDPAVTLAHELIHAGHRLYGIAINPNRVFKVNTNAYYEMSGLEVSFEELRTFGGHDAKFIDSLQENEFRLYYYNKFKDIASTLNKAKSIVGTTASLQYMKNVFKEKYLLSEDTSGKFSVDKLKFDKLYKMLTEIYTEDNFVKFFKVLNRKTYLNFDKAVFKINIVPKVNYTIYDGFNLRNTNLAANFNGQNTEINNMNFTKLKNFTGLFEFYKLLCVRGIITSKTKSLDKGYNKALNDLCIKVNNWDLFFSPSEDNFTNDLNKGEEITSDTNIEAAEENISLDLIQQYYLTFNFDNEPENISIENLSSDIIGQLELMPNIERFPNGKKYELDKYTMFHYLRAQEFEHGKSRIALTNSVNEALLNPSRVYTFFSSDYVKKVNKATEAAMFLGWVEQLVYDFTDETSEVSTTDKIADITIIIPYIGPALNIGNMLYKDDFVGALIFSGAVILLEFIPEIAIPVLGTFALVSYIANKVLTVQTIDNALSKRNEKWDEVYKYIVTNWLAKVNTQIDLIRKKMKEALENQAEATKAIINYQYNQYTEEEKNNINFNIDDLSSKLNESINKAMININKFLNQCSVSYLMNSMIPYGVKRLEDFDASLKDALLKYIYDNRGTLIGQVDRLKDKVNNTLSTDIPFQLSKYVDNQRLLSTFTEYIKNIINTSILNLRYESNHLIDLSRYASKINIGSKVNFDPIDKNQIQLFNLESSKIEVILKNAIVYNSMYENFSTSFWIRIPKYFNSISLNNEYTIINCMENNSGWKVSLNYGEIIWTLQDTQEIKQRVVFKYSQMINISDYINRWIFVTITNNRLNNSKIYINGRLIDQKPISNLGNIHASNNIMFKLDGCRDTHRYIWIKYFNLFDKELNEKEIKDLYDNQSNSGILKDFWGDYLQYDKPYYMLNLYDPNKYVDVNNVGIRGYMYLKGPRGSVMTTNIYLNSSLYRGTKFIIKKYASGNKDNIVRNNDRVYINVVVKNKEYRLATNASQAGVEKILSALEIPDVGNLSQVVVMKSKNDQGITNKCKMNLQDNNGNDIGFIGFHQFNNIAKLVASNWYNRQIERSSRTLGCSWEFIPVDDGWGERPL

[3] = target: Lethal factor (Bacillus anthracis) (UniProt P15917); test: Bacillus anthracis lethal factor inhibition, microsphere flow cytometry protease assay, validation at 10 µM (AID 588461); settings: multiplex microsphere protease cleavage assay, hits give high values
Lethal factor (Bacillus anthracis), sequence (P15917 whole entry, looked up): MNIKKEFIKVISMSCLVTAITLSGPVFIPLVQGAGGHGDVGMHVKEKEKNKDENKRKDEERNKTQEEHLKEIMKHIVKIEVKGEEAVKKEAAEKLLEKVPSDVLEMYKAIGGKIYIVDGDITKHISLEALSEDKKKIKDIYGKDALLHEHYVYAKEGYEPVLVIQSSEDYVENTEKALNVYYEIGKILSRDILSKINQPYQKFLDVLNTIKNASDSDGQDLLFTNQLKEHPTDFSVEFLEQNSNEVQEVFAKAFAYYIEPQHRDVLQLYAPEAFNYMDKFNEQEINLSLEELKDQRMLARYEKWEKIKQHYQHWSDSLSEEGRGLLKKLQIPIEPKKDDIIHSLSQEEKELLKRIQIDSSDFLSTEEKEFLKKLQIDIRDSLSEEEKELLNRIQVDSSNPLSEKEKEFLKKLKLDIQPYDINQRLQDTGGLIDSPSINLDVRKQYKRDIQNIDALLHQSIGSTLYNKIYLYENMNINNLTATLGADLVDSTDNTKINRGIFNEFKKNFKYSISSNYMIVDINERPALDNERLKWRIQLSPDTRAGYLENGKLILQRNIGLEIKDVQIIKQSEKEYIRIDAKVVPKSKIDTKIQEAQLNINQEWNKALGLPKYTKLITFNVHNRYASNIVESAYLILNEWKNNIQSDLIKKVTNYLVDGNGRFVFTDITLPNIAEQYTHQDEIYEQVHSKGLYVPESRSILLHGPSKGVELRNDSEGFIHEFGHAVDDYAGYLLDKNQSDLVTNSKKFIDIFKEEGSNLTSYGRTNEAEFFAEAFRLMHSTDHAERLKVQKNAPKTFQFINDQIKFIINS

Measured: inhibition

CC1=NN(c2ccccc2)C(=O)C1
inactive: [1] 1.1% | [2] -3% | [3] 1.8%

CCOC(=O)Cn1c(C)cc(=O)c2ccccc21
inactive: [1] 6.3% | [2] 1.7% | [3] 9.6%

C[C@H](NC(=O)OC(C)(C)C)C(=O)NCC1CCC(C(=O)O)CC1 (stereo not given in full)
inactive: [1] 2.7% | [2] -2.2% | [3] -1.1%

COc1cccc(OC2OC3COC(C)(C)OC3C(O)C2NC(C)=O)c1 (stereo not given)
inactive: [1] -0.8% | [2] 0.2% | [3] 0.5%

CC(=O)NCCCC(=O)NC(CCC(=O)OCc1ccccc1)C(=O)OCc1ccccc1 (stereo not given)
inactive: [1] -1% | [2] -1.4% | [3] -8.6%

CCc1oc2ccccc2c1C(=O)c1cc(Br)c(O)c(Br)c1
inactive: [1] -6.8% | [2] -0.5% | [3] -0.4%

N/C(=N\OC(=O)c1cccc(Br)c1)c1ccncc1
inactive: [1] 0.8% | [2] 0.4% | [3] -3.1%

C/C(CCc1oc2ccc(Cl)cc2c1-c1ccc(C)o1)=N\O
inactive: [1] 1.6% | [2] -0.7% | [3] -3.2%

COCc1cc(=O)[nH]c(Nc2nc3ccccc3o2)n1
inactive: [1] -3.7% | [2] -0.7% | [3] 0.7%

COc1cc2c3c(c1)C1(C(=O)N3C(C)(C)C=C2C)C(C#N)=C(N)Oc2cc(C)oc(=O)c21 (stereo not given)
inactive: [1] 0.4% | [2] 2.4% | [3] -3.3%

COc1cccc(/C=C/C(=O)c2c(O)cc(C)oc2=O)c1O
inactive: [1] 7% | [2] 1.7% | [3] 5.4%

COc1cc(OC)c2c(C)c(Cl)c(=O)oc2c1
inactive: [1] 1.9% | [2] -0.8% | [3] -3.3%

CN1[C@@H](CC(=O)c2ccccc2)CCC[C@H]1C[C@H](O)c1ccccc1
inactive: [1] 3.2% | [2] -1% | [3] -2.2%

c1ccc(CC2=NCCN2)cc1
inactive: [1] 1.9% | [2] -1.4% | [3] -4.7%

COC(=O)C1=CN(Cc2cccs2)C=C(C(=O)OC)C1c1cccc(Cl)c1
inactive: [1] -4.5% | [2] -0.4% | [3] -4%

O=C(c1ccc(Cl)cc1)C1CCCN(Cc2ccc(Oc3ncccn3)cc2)C1 (stereo not given)
inactive: [1] 2.2% | [2] -1.2% | [3] -3.2%

NS(=O)(=O)c1cc2c(cc1Cl)NCNS2(=O)=O
inactive: [1] -3.8% | [2] -2.4% | [3] -4.7%

CCN1/C(=C/C=C/C=C/c2sc3ccccc3[n+]2CC)Sc2ccccc21
inactive: [1] -1% | [2] 16.8% | [3] -36.6%

CC1(C)CC(=O)c2cc(O)ccc2O1
inactive: [1] 2% | [2] 0.1% | [3] -2.1%

CCCCOc1ccc(C(=O)CCN2CCCCC2)cc1
inactive: [1] 3.4% | [2] 1.8% | [3] -1.7%

O=C(/C=C/Sc1ccccc1)c1ccccc1
inactive: [1] -0.5% | [2] -0.8% | [3] -4.1%

COc1cc(OC)c(-c2nc3cnccc3n2C)cc1OC
inactive: [1] -2.3% | [2] -1.9% | [3] -1.6%

Cc1ccccc1NC(=O)C1c2ccccc2Oc2ccccc21
inactive: [1] 0.4% | [2] -0.3% | [3] 6.3%

COc1ccc(C2NC(C(=O)O)Cc3c2[nH]c2ccccc32)cc1CN1CCN(c2ccc(F)cc2)CC1 (stereo not given)
inactive: [1] 8.8% | [2] 0.4% | [3] 2.2%

OCCN(CCO)c1ccc2ccccc2c1
inactive: [1] -1.3% | [2] -1.2% | [3] -6.6%

COc1ccccc1C(CCN(Cc1ccccc1)C(C)=O)c1ccco1 (stereo not given)
inactive: [1] -6.5% | [2] -1.3% | [3] -0.5%

Cc1nc2ccccc2n1CC(O)Cn1c2ccccc2c2ccccc21 (stereo not given)
inactive: [1] 2.9% | [2] -0.1% | [3] -0.7%

CCC(C)NCCOCCOc1ccc(Cl)cc1Br (stereo not given)
inactive: [1] 0.5% | [2] 0.2% | [3] -2.1%

CC(C)c1ccc(OCc2ccc(C(=O)O)o2)cc1
inactive: [1] 0.6% | [2] -0.2% | [3] 2.5%

Cn1cc(/C=C/C(=O)c2ccccc2)c2ccccc21
inactive: [1] -4.2% | [2] -0.5% | [3] -5.4%
